Source: PubChem BioAssay (National Center for Advancing Translational Sciences (NCATS))
Pf Dd2 inh = Plasmodium falciparum Dd2 growth inhibition; P. falciparum Dd2 growth, SYBR Green, 72 h; Potency, µM (highest dose often 28.9 µM), inactives show top-dose activity, negative = inhibition, most hits filed as inhibitors; 120,000 tested, 4.3% active; active = well fitted inhibition curve with a large enough effect;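 also: plate controls were DMSO vehicle for no effect and reference drug for full effect; nearly all actives have a fitted effect of over 65% in size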
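Infected erythrocytes (Dd2, 0.3% parasitemia, 2.5% hematocrit final) are added to compound in RPMI-1640/Albumax II medium, grown 72 h at 37C in low oxygen, then lysed with saponin/Triton-X containing SYBR Green and read by fluorescence.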
The depositor's hits bear a star; i = inactive; [ ] = remark or other dose. Many of the other results were omitted from the sample, so hits are more common in it than they were. Potency is read from the fitted curve at half-maximal effect.

SMILES	Pf Dd2 inh
CN1CCCC1CCn1nc(C2CCNCC2)n(Cc2ccccc2)c1=O (configuration not stated)	-4%
CCC(=O)N1CCc2sc(C(=O)NCc3ccc(C)cc3)cc2C1	i
COc1ccc(C(=O)NC(C(=O)NC(C)C(C)C)C2CCN(C(=O)CC(C)(C)C)CC2)cc1 (configuration not stated)	-5%
O=C(Nc1ccc(Br)cc1)c1cnc(-c2ccc(F)cc2)nc1-c1ccncc1	-24%
Cc1cccc2c1nc1n2[C@@H](CNS(=O)(=O)Cc2ccccc2)COC1	-27%[44.1 µM]
COCC(=O)N[C@H]1C[C@@H](CO)N(Cc2ccc(C)s2)C1	5%
CS(=O)(=O)NC[C@H]1C[C@@H]2CCN1C[C@@H]2CN1CCc2ccccc2C1	-16%[44.1 µM]
CC(=O)N1CC2(Cc3ccccc31)CN([S+](=O)([O-])c1c(C)noc1C)C2	16%
O=C(NC1CCCCC1)N1CCC(c2noc(-c3cccnc3)n2)C1 (configuration not stated)	-9%[5.79 µM]
Cc1nc2nncn2c(Nc2ccc(F)cc2)c1C	5%
Cc1nc(-c2ccccc2)cc([C@H]2CN3CC[C@H]2C[C@@H]3CNC(=O)N2CCOCC2)n1	i
Clc1ccccc1C1Cn2cnc(-c3nc(-c4cccnc4)no3)c2CO1 (configuration not stated)	4.5µM*
CCCNC(=O)N1CCCCCCN(C)C(=O)CC1	-12%
CN(C)c1ccc(C(CNC(=O)c2ccc(C(C)(C)C)cc2)N2CCCC2)cc1 (configuration not stated)	6.3µM*
O=C(NCc1ccc(F)cc1)N1CCCC(Cc2noc(-c3ccccn3)n2)C1 (configuration not stated)	i
Cc1ccc(C2=NC3(CCN(C(=O)c4ccc5c(c4)OCO5)CC3)ON2)cc1	i
O=C(CCC1CCCC1)Nc1ccc(-c2nnc3n2CCCC3)cc1	-21%
COc1cccc(CN2CCc3c(cc(C(=O)NCc4ccccn4)n3C)C2)c1	0.89µM*
O=C(NC1CCCC1)c1ccc2c(c1)N(Cc1ccccc1)C(=O)c1ccccc1S2	-24%
COc1cccc(CN2CCN3C(=O)N(Cc4ccccn4)C[C@H]3C2)c1	-4%[44.1 µM]
COc1ccc(-c2nc3c(c(=O)[nH]2)CCN(C(=O)NCC2CCCO2)C3)cc1 (configuration not stated)	i
Cc1nc(CN2CCOC3(CCN(Cc4ccccc4Cl)CC3)C2=O)cs1	i
CNC(=O)[C@@H]1CN(Cc2ccccc2C(F)(F)F)C[C@H]1CO	i
O=C(N1CCN(c2ccccc2)CC1)C1(CCO)CC12CCOCC2 (configuration not stated)	-2%
O=C(CN1CCCCCC1)N1CCC2(CC1)CN(Cc1ccccc1)CC2CO (configuration not stated)	i
SMILES	Pf Dd2 inh
NCC1(N2CCCC2)CCCCC1	10%[76.6 µM]
CN1CCC(N(C)CC2CCCN(CCc3ccc(F)cc3)C2)CC1 (configuration not stated)	8.9µM*
Cn1nc(NC(=O)C2CCS(=O)(=O)C2)c2c(Oc3cccnc3)cccc21 (configuration not stated)	-14%
CCC(Nc1ccc(-c2nc(-c3ccccn3)no2)cc1[N+](=O)[O-])c1ccccc1 (configuration not stated)	3.5µM*
O=C(CCCc1ccccc1)NCC(=O)N1CCN(c2ccccn2)CC1	i
CCOc1ccc(CN2C(=O)c3ccccc3Sc3ccc(C(=O)NCCCN4CCOCC4)cc32)cc1	i
Cc1nc(-c2cccs2)cc([C@H]2CN3CC[C@H]2C[C@@H]3CNC(=O)c2ccccc2)n1	7.9µM*
COCCNc1ncnc2c1CN(C1CCNCC1)C(=O)CN2C	8%
Cc1noc(C)c1CC(=O)N1[C@H]2CC[C@@H]1c1cnc(-c3ccc(F)cc3)nc1C2	-16%
Cc1ccc(C2=NC3(CCN(C(=O)Cc4ccccc4Cl)CC3)ON2)cc1	11µM*
CCC(CC)C(=O)NC[C@H]1C[C@@H]2CCN1C[C@@H]2c1cc(-c2ccco2)nc(C)n1	-30%[44.1 µM]
O=C1NC2(CCCN(Cc3ccc(F)cc3)C2)COc2ccccc21 (configuration not stated)	-15%
COc1cc2ncc(C(=O)c3ccc(C)cc3)c(N3CCCCC3)c2cc1OC	-12%
O=C(NCCc1ccccc1)c1ccc(CSc2nc3cccnc3n2Cc2ccccc2F)cc1	8.9µM*
Cc1ccc(Nc2c(-c3ccc(C)cc3)nc3c(C)cccn23)cc1	-29%
CSc1cccc(NC(=O)NC[C@H]2C[C@@H]3CCN2C[C@@H]3CN2CCN(c3ncccn3)CC2)c1	i
CCOc1ccc(C(=O)N2CC(=O)Nc3ccc(F)cc3C2c2ccc(F)cc2)cc1 (configuration not stated)	9%
